Experimental data as given in PubChem BioAssay AID504843 (Broad Institute, 2011).
Among all 1,200 compounds or so, about 360 (30%) were called active. How the calls were made is not given here. Not all results are given here. Results with a measured potency or affinity are listed apart.

assay: antibacterial activity by ATP level – BacTiter-Glo luminescence, cherry-picked samples, counter-screen, dose response (AID 504843); details: bacterial growth; series mostly up to 15 µM;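 further: growth measured after 8 h incubation at 30 °C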

SMILES | outcome
CCOC(=O)c1ccc(NC(=O)c2cn(CCC#N)nc2-c2ccc3c(c2)OCCO3)cc1 | inactive
O=C(NCc1cccnc1)c1cccc(-c2cc3ccccc3oc2=O)c1 | inactive
Cc1cnc(C(=O)OCC(=O)Nc2sc3c(c2C#N)CCC3)cn1 | inactive
CC1CCN(C(=O)c2ccc(S(=O)(=O)N3CCCC3)cc2)CC1 | inactive
CC(=O)Oc1ccc(C(=O)Nc2ccccc2C(=O)N2CCCCC2)cc1 | inactive
CCOC(=O)C1CCN(C(=O)Nc2ccc(C)c(Cl)c2)CC1 | inactive
Cc1ccccc1C(=O)N1CCN(c2ccc(NC(=S)NC(=O)c3cccs3)cc2)CC1 | inactive
CCc1ccc2c(COC(=O)C3CC(=O)N(CCc4ccccc4)C3)cc(=O)oc2c1 (stereo unspecified) | inactive
CN(C)c1nc(NCc2ccccc2)nc(SCC(N)=O)n1 | inactive
CCn1c(SCC(=O)c2ccccc2)nnc1-c1cccnc1 | inactive
CCOC(=O)C(C(=O)Nc1ccc(C)cc1)C1CCCCC1 (stereo unspecified) | inactive
COc1ccc(NC(=O)COCC(=O)Nc2ccc(C)cc2)cc1 | inactive
CC(C)(C)CC(=O)Nc1cccc(-c2cn3cccnc3n2)c1 | inactive
CCCCOc1ccc(NC(=O)c2cc(F)c(F)cc2Cl)cc1 | inactive
Cc1ccc(OCCNS(=O)(=O)c2ccc(N3CCCC3=O)cc2)cc1C | inactive
CCc1ccc(NC(=O)Nc2cc(C(=O)NCC3CCCO3)ccc2N2CC3CC(C2)c2cccc(=O)n2C3)cc1 (stereo unspecified) | inactive
CC(C)(C)OC(=O)NCCCCCNC(=O)c1[nH]cnc1C(=O)NC1CCN(C(=O)OC(C)(C)C)CC1 | inactive
COc1ccccc1OCCNC(=O)C1CCN(C(C)=O)CC1 | inactive
Cc1cc(C)cc(-n2c(C)cc(/C=C3\C(=N)N4N=C(CC(C)C)SC4=NC3=O)c2C)c1 | inactive
COc1ccc(CCNC(=O)/C=C/c2ccco2)cc1OC | inactive
O=C(NNc1ccnc2cc(Cl)ccc12)C1CCCCC1 | inactive
Cc1ccc(CN(C(=O)c2sc3ccccc3c2Cl)C2CCS(=O)(=O)C2)cc1 (stereo unspecified) | inactive

SMILES | outcome
O=C(O)[C@H](CO)Nc1ncnc2sc3c(c12)CCC3 | inactive
O=C(CCNS(=O)(=O)c1ccccc1C(F)(F)F)N1CCN(c2ccccc2O)CC1 | inactive
CCN(CC)C(=O)CSc1nc2ccccc2o1 | inactive
CCCCN(CC)CCNC(=S)Nc1ccc2nc(N3CCN(C)CC3)cc(C)c2c1 | inactive
O=C(Nc1ccc(C2=NCCN2)cc1)c1ccc(C(=O)Nc2ccc(C3=NCCN3)cc2)c([N+](=O)[O-])c1 | inactive
CC(=O)Nc1ccc(Nc2nc(C)c([N+](=O)[O-])c(N(C)c3ccccc3)n2)cc1 | inactive
CC1CN(C(=O)c2cc3cc([N+](=O)[O-])ccc3oc2=O)CC(C)O1 (stereo unspecified) | inactive
O=C(CSC1=NCCS1)c1ccc(Cl)cc1 | inactive
Cc1[nH]c2ccccc2c1Cc1nnc(SCC(N)=O)o1 | inactive
CCNc1c(NS(=O)(=O)c2ccc(OC)cc2)c(=O)oc2ccccc12 | inactive
COc1ccc(-c2cc(C)no2)cc1S(=O)(=O)NCCCN1CCCCCC1 | inactive
COc1ccccc1N1CCN(c2nc(-c3ccccc3)cc(C(F)(F)F)n2)CC1 | inactive
CCNc1nc(NCC)nc(OCCOC(C)=O)n1 | inactive
Nc1cc(N)nc(SCc2ccc(Cl)cc2)n1 | inactive
O=C(Nc1ccccc1F)c1ccc([N+](=O)[O-])s1 | inactive
Cc1cccc(NC(=O)c2cc(S(=O)(=O)N3CCC4(CC3)OCCO4)ccc2F)c1 | inactive
c1ccc2c(N3CCOCC3)nc(-c3ccncc3)nc2c1 | inactive
CCNC(=O)NC(=O)C(C)OC(=O)C1CCN(S(=O)(=O)c2ccccc2F)CC1 (stereo unspecified) | inactive
Cc1ccc(C)c(SCC(=O)Nc2cccc(S(=O)(=O)NC3=NCCCCC3)c2)c1 | inactive
Cc1cc(C)c(S(=O)(=O)N2CCN(C(=O)CN3C(=O)NC4(CCCC4)C3=O)CC2)c(C)c1 | inactive
Cc1ccc(CCNC(=O)CCS(=O)(=O)c2cc3c(cc2C)NC(=O)CO3)cc1 | inactive
CN(Cc1ccccc1)c1ncnc2sccc12 | inactive

SMILES | outcome
CC(C)(C)CC(=O)Nc1ccc(Nc2ccccc2)cc1 | inactive
Cc1cccc(NC(=O)[C@H](Cc2ccccc2)NC(=O)OCc2ccccc2)c1 | inactive
CC(C)CN(C(=O)COC(=O)c1ccccc1NCc1ccco1)c1c(N)n(Cc2ccccc2)c(=O)[nH]c1=O | inactive
CSc1ncccc1C(=O)OCC(=O)N(C)c1c(N)n(Cc2ccccc2)c(=O)[nH]c1=O | inactive
COC(=O)C[C@H]1c2cc(F)cc(F)c2S(=O)(=O)N1C1CCN(Cc2ccccc2)CC1 | inactive
O=C(Cn1c(=O)oc2cc(S(=O)(=O)N3CCc4ccccc43)ccc21)N1CCCCC1 | inactive
CCCCN(CC)CCNS(=O)(=O)c1ccc2c(c1)oc(=O)n2C | inactive
CCOc1cc(/C=N/NC(=O)C(=O)NCc2cccnc2)ccc1O | inactive
Cc1ccccc1NC(=S)N1CCN(Cc2ccc3c(c2)OCO3)CC1 | inactive
Cc1cccc(NC(=O)CNC(=O)CN2C(=O)NC3(CCc4ccccc43)C2=O)c1C (stereo unspecified) | inactive
Cc1ccc(C)c(NC(=O)CN(C)C(=O)c2cccc(S(=O)(=O)N(C)C)c2)c1 | inactive
COc1ccccc1C(=O)Nc1ccc2c(c1)CN(Cc1cnc(C)s1)CC2 | inactive
CCN(CC)S(=O)(=O)c1cc(NC(=O)c2ccc(-n3cncn3)c([N+](=O)[O-])c2)ccc1C | inactive
CC1CCN(c2ccc(C(=O)NCc3ccco3)cc2[N+](=O)[O-])CC1 | inactive
CC1(C)C2CCC1(C)C(NC(=O)/C=C/c1ccccc1)C2 (stereo unspecified) | inactive
O=c1oc2ccccc2c(N2CCC(c3ccccc3)CC2)c1[N+](=O)[O-] | inactive
Cc1ccccc1N/N=C/c1ccc(C#N)cc1 | inactive
Cc1ccc(-c2nn(-c3ccccc3)cc2CC(=S)N2CCOCC2)cc1 | inactive
O=C(CSc1nnc(-c2ccccc2)n1C1CCCCC1)N1CCCC1 | inactive
Cc1cccc(-n2c(SCC(=O)NC3CCCC3)nnc2-c2ccoc2C)c1 | inactive
Cc1ccc(C2CC(c3ccccc3)n3ncnc3N2)cc1 (stereo unspecified) | inactive
CCn1c(C)cc(/C=C2/NC(=O)N(Cc3ccccc3F)C2=O)c1C | inactive
